SMILES strings stand for the structures.

This assay is described as follows: inhibitors of T. brucei MetRS aminoacylation, late-stage follow-up, biochemical, radioactivity, round 1 (AID 743060). Particulars: purified enzyme, radiolabel aminoacylation, scintillation, 2 h; at 1 µM; stronger effect = higher value.
In general, inhibition refers to the drop in the measured response relative to a control, in per cent. Consider `CCN(CC)C(=O)C(=O)c1cn(CC(=O)N(CC)c2ccccc2)c2ccccc12`, for which the inhibition was -3.75%.

Turning to `Cc1ccc(NC(=O)CN(C)C(=O)CCSc2ccc(F)cc2)cc1`, the inhibition is -1.05%. For the compound `Clc1ccc(OCCSCc2nc3ccccc3[nH]2)cc1`, the inhibition was -2.58%. Consider `CCCCCCCCCC1NC(C(=O)O)Cc2c1[nH]c1ccccc21` (centres undefined), for which the inhibition amounted to 64.7%. In the case of `COc1ccc(CNC(=O)CSc2nnc3c(n2)[nH]c2ccc(F)cc23)cc1`, the inhibition amounted to 47.5%.

As to `CC(C)(C)[C@H]1C=C(C(=O)NCc2nc3ccccc3[nH]2)O[C@@H](OCc2ccc(CO)cc2)C1`, the inhibition was determined as 21.6%. For the compound `O=C1CC(SCc2nc3ccccc3[nH]2)C(=O)N1c1cccc(Cl)c1` (centres undefined), the inhibition is 19.7%. For the compound `O=C(NCc1nc2ccccc2[nH]1)C1=C[C@@H](c2ccc3c(c2)OCO3)C[C@@H](OCCCCO)O1`, the inhibition amounted to 50.4%. In the case of `O=C(CN1CCSC1=NCc1ccccc1)c1ccc(Cl)c(Cl)c1`, the inhibition is -1.95%. Consider `CCN(CC)C(=O)C(=O)c1cn(CC(=O)N2CCCc3ccccc32)c2ccccc12`, for which the inhibition was -9.56%. With `O=C(Cn1cc(C(=O)C(=O)N2CCCC2)c2ccccc21)Nc1ccccc1`, the inhibition is -5.78%. On to `O=C1[C@@H]2Cc3c([nH]c4ccccc34)C(c3cccc([N+](=O)[O-])c3)N2C(=O)CN1CCCO` (some centres undefined), for which the inhibition turned out to be 63.2%. For the compound `O=C(C(=O)N1CCOCC1)c1cn(CC(=O)N2CCCc3ccccc32)c2ccccc12`, the inhibition is -6%.

As to `COc1ccc(NC(=O)CSc2nnc3c4cc(C)ccc4n(C)c3n2)cc1`, the inhibition is -3.06%. The result for `COc1ccc2[nH]c3nc(SCC(=O)Nc4ccc5c(c4)OCO5)nnc3c2c1` reads 63.4%.

Take `COc1ccc(CCN(C(=S)Nc2ccccc2)C2CC(=O)N(c3ccc(Cl)cc3)C2=O)cc1` (centres undefined): the inhibition stood at 92.7%.

Consider `O=C(NCc1nc2ccccc2[nH]1)C1=C[C@@H](c2ccccc2)C[C@@H](OCc2ccc(CO)cc2)O1`, for which the inhibition came to 44.6%. To `O=C(C[C@H]1C(=O)N(Cc2ccccc2)C[C@@H]1c1ccc(Br)cc1)Nc1ccc(Br)cc1` belongs 55.7%; to `O=C(Cn1cc(C(=O)COc2ccccc2)c2ccccc21)Nc1cccc(C(F)(F)F)c1`, -5.73%.

For the origin of these results see PubChem BioAssay AID743060 (The Scripps Research Institute Molecular Screening Center, 2013).
